Measured values: the supplement of paper PMC10127200
Where a name gives a salt, the structure may show the parent alone.

Columns and labels:
Test in all cases: Euclidean distance of Cell Painting phenotypic profile (signed KS, 77 features) to DMSO centroid (dimensionless distance); higher = stronger phenotypic change vs DMSO (phenoactivity)
Conditions in all cases: 48 h; 5 or 10 uM (library dependent)
786-O = system: 786-O
How it was run: (§1)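 Harmony extracted 77 features from 20X confocal images (9 fields/well) of stained cells, scoring each as a signed Kolmogorov-Smirnov statistic against same-plate vehicle wells. The cells, five cancer lines and a healthy fibroblast line, had received library compounds for 48 h at 10 or 5 uM depending on library, with 0.1% DMSO final. Phenoactivity is the Euclidean distance from each plate-position-corrected, correlation-weighted, top-dose replicate-averaged profile to the median vehicle profile.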

A549 = system: A549
How it was run: as §1

DU145 = system: DU145
How it was run: as §1

FB = system: FB
How it was run: as §1

HEPG2 = system: HEPG2
How it was run: as §1

OVCAR4 = system: OVCAR4
How it was run: as §1

Compound	Euclidean distance (786-O)	Euclidean distance (A549)	Euclidean distance (DU145)	Euclidean distance (FB)	Euclidean distance (HEPG2)	Euclidean distance (OVCAR4)
COc1ccc(OC)c(C(O)C(C)N)c1 (stereo not drawn) [Methoxamine HCl]	0.732	0.76	1.03	1.08	0.595	1.41
CC(C)(C)[C@]1(O)CC2OC(=O)CC23C(=O)OC2OC(=O)[C@H](O)C231 (stereo partly drawn) [Bilobalide]	1	1.09	0.515	0.78	0.996	1.47
Cc1cc(O)ccc1Cl [Chlorocresol]	0.894	0.612	0.527	0.762	0.668	1.1
CC(C)[N+](C)(CCC(C(N)=O)(c1ccccc1)c1ccccc1)C(C)C [Isopropamide Iodide]	1.26	0.953	1.08	1.25	0.717	1.23
COc1cc2c(c(OC)c1OC)-c1ccc(OC)c(=O)cc1[C@@H](NC(C)=O)CC2 [Colchicine]	3.12	3.04	4.54	2.88	3.8	3.18
CC[C@H](C)[C@@H]([C@@H](CC(=O)N1CCC[C@H]1[C@H](OC)[C@@H](C)C(=O)N[C@H](C)[C@@H](O)c1ccccc1)OC)N(C)C(=O)[C@@H](NC(=O)[C@@H](NC)C(C)C)C(C)C [Monomethyl auristatin E (MMAE)]	3.13	2.69	4.69	2.93	3.85	3.16
CC(C)OC(=O)[C@H](C)N[P@](=O)(CO[C@H](C)Cn1cnc2c(N)ncnc21)Oc1ccccc1 [Tenofovir Alafenamide (GS-7340)]	1.71	1.16	1.44	1.85	2.92	1.58
Cc1ccc2c(c1)[C@]13CCCC[C@@H]1[C@H](C2)N(C)CC3 [Dimemorfan phosphate]	1.28	1.25	1.36	3.6	2.34	1.19
CN1[C@@H]2CC[C@H]1C[C@@H](OC(=O)[C@H](CO)c1ccccc1)C2 [Hyoscyamine]	0.984	0.92	0.681	0.505	0.646	1.31
Oc1ccc(Cl)cc1Cc1cc(Cl)ccc1O [Dichlorophene]	0.835	1.05	1.3	1.16	0.516	1.18
CC(=O)O[C@H]1C[C@H](O[C@H]2[C@@H](O)C[C@H](O[C@H]3[C@@H](O)C[C@H](O[C@H]4CC[C@@]5(C)[C@H](CC[C@@H]6[C@@H]5C[C@@H](O)[C@]5(C)[C@@H](C7=CC(=O)OC7)CC[C@]65O)C4)O[C@@H]3C)O[C@@H]2C)O[C@H](C)[C@H]1O[C@@H]1O[C@H](CO)[C@@H](O)[C@H](O)[C@H]1O [Lanatoside C]	6.1	5.41	7.41	3.88	2.69	6.46
CN1[C@@H]2CC(O)C[C@H]1[C@@H]1O[C@@H]12 (stereo partly drawn) [Scopine HCl]	0.344	0.885	0.479	0.66	0.893	0.714
Nc1ccncc1 [4-Aminopyridine]	1.38	0.626	0.961	0.938	0.429	0.946
C#C[C@]1(OC(=O)CCCCCC)CC[C@H]2[C@@H]3CCC4=CC(=O)CC[C@@H]4[C@H]3CC[C@@]21C [Norethisterone Enanthate]	2.37	2.5	3.85	1.34	2.23	1.22
C[C@@H]1[C@H](O)[C@@H](C)/C=C/C=C/CC/C=C/C=C/C=C/C=C/[C@H](O[C@H]2O[C@@H](C)[C@H](O)[C@@H](N)[C@H]2O)C[C@@H]2O[C@](O)(C[C@@H](O)[C@H](O)CC[C@@H](O)C[C@@H](O)C[C@@H](O)CC(=O)O[C@H]1C)C[C@H](O)[C@H]2C(=O)O [Nystatin (Fungicidin)]	1.05	1.12	1.4	0.85	1.2	1.06
CCC1=C[C@H]2CN3CCc4c([nH]c5ccccc45)[C@](C(=O)OC)(C2)[C@H]13 [Catharanthine]	1.45	1.4	0.692	1.02	0.581	1.41
C#C[C@]1(O)CC[C@H]2[C@@H]3CCC4=CC(=O)CC[C@]4(C)[C@H]3CC[C@@]21C [Ethisterone]	1.07	0.836	1.58	0.721	0.747	1.06
CCc1c(C(=O)C(N)=O)c2c(OCC(=O)O)cccc2n1Cc1ccccc1	0.933	1.14	1.33	0.633	0.812	0.982
Cn1c(CCCC(=O)O)nc2cc(N(CCCl)CCCl)ccc21 [Bendamustine]	0.99	0.793	0.645	0.717	0.64	0.732
CC[C@@]1(O)C[C@H](O[C@H]2C[C@H](N(C)C)[C@H](O)[C@H](C)O2)c2c(cc3c(c2O)C(=O)c2c(O)cccc2C3=O)[C@H]1C(=O)OC [Aclacinomycin]	2.61	3.27	3.54	3.61	3.76	3.12
C[C@](O)(COc1ccc(C#N)cc1)C(=O)Nc1ccc(C#N)c(C(F)(F)F)c1	1.54	1.28	0.792	1.72	1.24	1.74
O=[N+]([O-])O[C@@H]1CO[C@H]2[C@@H]1OC[C@@H]2O [Isosorbide Mononitrate]	1.15	1.13	0.879	0.9	0.868	0.962
CCC(=O)O[C@H]1CC[C@H]2[C@@H]3CC[C@H]4CC(=O)[C@H](C)C[C@]4(C)[C@H]3CC[C@]12C [Drostanolone Propionate]	0.791	1.02	0.706	0.585	1.34	0.745
